A selection: hits, their analogues and other compounds. The true share with any hit is near 8%.
SW480 rereplic: inducers of DNA re-replication in SW480 colon cancer cells | Potency, µM (top dose mostly 46.1 µM), without a hit: at the highest dose re-replication activation, usual class: activators | AID 624297 | SW480 DNA re-replication, Hoechst DNA content imaging, 48 h | 1.8% of 340,000 active; also: % of control where 0% means no effect; nearly all actives have a fitted effect of over 55% in size
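Quantitative HTS format with DMSO vehicle controls; 48 hr drug incubation at 37 C, then 40 min Hoechst staining and scanning imager measurement at 405 nm excitation.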
MCF10A rerep: DNA re-replication induction in MCF 10a cells | MCF 10A DNA re-replication, Hoechst nuclear intensity, 48 h | Potency, µM (top dose mostly 46.1 µM), for inactives: at the top dose activity, positive = re-replication, most hits filed as activators | 2.9% of 350,000 active | AID 624296; also: % of control where 0% means no effect; nearly all actives have a fitted effect of over 50% in size
KB-V1 cytotox: kills drug-selected multidrug resistant KB-V1 cells. KB-V1 MDR cells viability, CellTiter-Glo, 72 h. Potency, µM (top dose mostly 46.1 µM), actives largely listed as cytotoxic. AID 1347076. 3.4% of 400,000 active; also: % is scaled to controls: 0 for no effect and ±100 for the full control effect; nearly all actives have a fitted effect of over 60% in size
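qHTS viability screen in drug-selected KB-V1 MDR cells: 72 h compound treatment at 37 degrees C, ATP luminescence end point.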
KB-3-1 tox: KB-3-1 parental cell cytotoxicity | Potency, µM (titrated, usually from 46.1 µM), most hits filed as cytotoxic | KB-3-1 viability, CellTiter-Glo ATP luminescence, 72 h | 1.4% of 400,000 active; also: % is scaled to controls: 0 for no effect and ±100 for the full control effect; nearly all actives have a fitted effect of over 60% in size
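Cells are dispensed, compounds pinned in, plates held at 37 °C for 72 h, then CellTiter-Glo is added and luminescence read after 10 minutes. Cell line: parental KB-3-1 in phenol-red-free DMEM, 10% FBS.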
HT1080-NT tox: kills 2HG-producing HT-1080-NT fibrosarcoma cells; HT-1080-NT fibrosarcoma viability, CellTiter-Glo ATP luminescence, 48 h; Potency, µM (series often up to 46.1 µM), for the others: at the highest dose activity, negative = less viability, usual class: cytotoxic; 1.6% of 360,000 active; AID 686970;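 also: NT is the 2HG producing partner of a matched IDH1 knockdown line; 0% = DMSO-treated cells and -100% = media-only wells without cells; nearly all actives have a fitted effect of over 55% in size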
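750 cells/well, RPMI + 5% FBS; 2 h settle, compound pin-transfer, 48 h at 37 degrees C. CellTiter-Glo 10 min RT, luminescence. Normalized to DMSO and media-only wells.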
HT1080 IDH1KD tx: HT-1080 IDH1 knockdown cell toxicity (counter line); HT-1080 IDH1 knockdown viability, ATP luminescence, 48 h; Potency, µM (titrated, usually from 46.1 µM), without a hit: at the highest dose activity, negative = toxicity, actives largely listed as cytotoxic; 2% of 360,000 active; AID 686971;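 also: 0% = DMSO wells and -100% = cell-free medium wells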
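After a 2 h attachment period, IDH1KD HT-1080 cells took pin-transferred compound for 48 h at 37 °C; ATP-based luminescence after 10 min room-temperature reagent incubation reported viability.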
* = called active by the depositor; i = inactive; ? = inconclusive; . = no result given; [ ] = dose if it differs, or a comment. Calls follow the shape of the dose curve; as a rule, active = well fitted curve in the direction sought with a large enough effect; inconclusive = small, poorly fitted or top-dose-only effect, or another doubt; inactive = no such curve, though single readings can be large; an effect the other way counts as inactive or inconclusive. Potency is read from the fitted curve at half-maximal effect.

SMILES	SW480 rereplic	MCF10A rerep	KB-V1 cytotox	KB-3-1 tox	HT1080-NT tox	HT1080 IDH1KD tx
O=C(Oc1cccc(OC(=O)c2ccco2)c1)c1ccco1	-3.8%	1.9%	i	i	-5.3%	-0.4%
O=C(NCCc1ccccc1)c1ccc(CS(=O)(=O)Cc2ccccc2F)o1	-4.5%	3.3%	14.6µM*	i	8.9%	2.4%
Cc1cc(C)cc(NC(=O)c2ncn(-c3ccccc3)n2)c1	.	.	i	i	.	.
Cc1ccc2[nH]c3c(=O)n(CC(=O)N4CCN(c5ccccc5F)CC4)ncc3c2c1	.	.	i	i	.	.
COc1cc2nc(N(CCCN(C)C)C(=O)c3ccc(S(=O)(=O)N4CCc5ccccc5C4)cc3)sc2cc1OC	?	9.0%	i	i	-0.6%	-1.7%
Cn1c(CN2CCN(c3cccc(Cl)c3)CC2)nc2ccccc21	20.6µM*	?	?	i	-1.9%	-1.0%
COc1ccc(-c2coc3c(C(=O)NCc4ccc(F)c(F)c4)cccc23)c(C)c1	.	.	?	i	13µM*	13µM*
COc1ccc(/C=N/Nc2nonc2N)cc1	-9.4%	-0.2%	20.6µM*	?	9.1%	4.6%
Cc1ccc(-n2c(Cc3cccn3C)nnc2SCC(=O)Nc2ccc3c(c2)OCO3)cc1	?	19.2%	3.66µM*	i	-9.3%	?
Cc1ccc(/C=c2/sc3n(c2=O)CCCN=3)o1	0.8%	6.8%	i	i	15.0%	9.3%
Cc1ccc(NC(=O)c2nc(S(C)(=O)=O)ncc2N(Cc2ccc(C(C)(C)C)cc2)Cc2ccco2)cc1C	.	.	i	i	.	.
COc1ccc(OCCOc2ccc(S(=O)(=O)N3CCCC3)cc2[N+](=O)[O-])cc1	2.0%	19.0%	14.6µM*	?	-1.6%	-0.7%
COCCCNCCCOc1ccc(Cl)cc1C(C)(C)C	?	?	25.9µM*	?	?	20.6µM*
CCc1ccc(S(=O)(=O)c2cn(C)c3cc(N4CCC(C)CC4)c(F)cc3c2=O)cc1	.	.	i	i	.	.
Cc1c(C(=O)NCC2COc3ccccc3O2)oc2ccc(S(=O)(=O)N3CC(C)CC(C)C3)cc12 (stereo not drawn)	?	23.6%	?	i	0.4%	-1.1%
CCc1nc(SCC(=O)N2c3ccccc3CC2C)c2c(C)c(C)sc2n1 (stereo not drawn)	20.6µM*	?	i	i	6.31µM*	?
Cc1c(C(=O)NCc2ccc3c(c2)OCO3)sc(=O)n1Cc1ccc(S(=O)(=O)N(C)C)cc1	.	.	2.91µM*	?	-22.2%	?
Cc1oc2c(c1C(=O)O)C(=O)c1ccccc1C2=O	-4.6%	14.9%	i	?	2.6%	-12.9%
CCCCCN1C(C(=O)c2ccccc2)=C(OC(=O)CC)c2ccccc2S1(=O)=O	.	.	i	?	.	.
CCc1ccc(-n2c(=O)c3sc4ccccc4c3n(CC(=O)NC3CCCC3)c2=O)cc1	.	.	i	i	.	.
COC(=O)[C@@]12C[C@@H](CC(=O)NCc3ccc(C)o3)C(=O)N(CCc3ccc(OC)c(OC)c3)C1=CCC(C)(C)C2	.	.	18.4µM*	?	-22.4%	-16.5%
O=C(O)C1CCC(N2C(=O)C3C4CCC(C4)C3C2=O)CC1 (stereo not drawn)	-14.3%	-2.1%	i	i	24.9%	5.8%
CCCCC(=O)Nc1ccc(Br)cn1	-6.4%	-7.1%	i	i	2.1%	9.5%
CCc1ccc(N=C2NC(=O)/C(=C/c3cc(OC)c(OC)c(OC)c3)S2)cc1	?	11.6µM*	?	?	-26.8%	?
Cc1cccc(C(=O)N(c2ccccn2)C(C)c2ccco2)c1 (stereo not drawn)	-5.0%	-3.7%	i	i	10.2%	3.9%
SMILES	SW480 rereplic	MCF10A rerep	KB-V1 cytotox	KB-3-1 tox	HT1080-NT tox	HT1080 IDH1KD tx
Cc1ccc(Cl)cc1Nc1sc(C(=O)c2ccc(F)cc2)c(N)c1S(C)(=O)=O	.	.	?	i	.	.
Cc1cccc(NCc2nnc3n2CCCCC3)c1C	.	.	i	i	.	.
COc1ccc(C(=O)Nc2ccc(N3CCOCC3)cc2)cc1S(=O)(=O)N1CCOCC1	-2.5%	0.7%	i	i	1.0%	2.5%
c1ccc(C(Nc2cccnc2)c2ccccc2)cc1	1.0%	0.6%	20.6µM*	i	13.3%	12.8%
CC(C)(C)c1ccc(C(=O)NCC(c2cccnc2)N2CCc3ccccc3C2)cc1 (stereo not drawn)	.	.	i	i	.	.
COCCCNC(=O)/C(C#N)=C/c1c(N2CCN(C)CC2)nc2ccccn2c1=O	?	20.6µM*	i	i	0.1%	0.0%
c1ccc(Cn2c(Cn3c(-c4cnccn4)nc4ccccc43)nc3ccccc32)cc1	.	.	9.2µM*	i	?	-16.1%
Cc1ccc(NC(=O)C[n+]2cc(-c3ccccc3)n3c2CCC3)cc1	-17.3%	6.8%	i	?	8.9%	-11.3%
Cc1ccc(N(C)S(=O)(=O)c2cccc(C(=O)N(C)Cc3cnn(-c4ccccc4)c3)c2)cc1	?	20.6µM*	5.8µM*	i	-2.6%	?
Cc1cc(Nc2ccc(Cl)cc2)nc(-c2ccccc2O)n1	?	?	i	i	?	?
COc1ccc(Cl)cc1NC(=O)Cn1c(=O)n(Cc2nc(C)no2)c(=O)c2ccccc21	.	.	i	i	.	.
Cn1c(C(=O)Nc2ccc3c(c2)OCO3)cc2sccc21	-1.6%	7.3%	?	i	2.6%	1.9%
O=C(OCCN1C(=O)c2cccc3c(N4CCOCC4)ccc(c23)C1=O)c1ccc(Cl)cc1	?	1.9%	i	i	?	2.31µM*
COc1ccc(Cn2c(=O)[nH]c3cc(C(=O)N4CCN(c5ccccc5F)CC4)ccc3c2=O)cc1	-2.0%	27.7%	i	i	5.4%	-5.4%
Nc1c(C(=O)NC2CCCC2)c2nc3ccccc3nc2n1/N=C/c1cccnc1	?	4.11µM*	?	i	14.0%	14.0%
Nc1c(S(=O)(=O)c2ccccc2)c2nc3ccccc3nc2n1Cc1ccco1	?	?	23.1µM*	?	-27.5%	-16.7%
COc1ccc(C=NNC(=O)CCCCC(=O)NN=Cc2ccc(OC)cc2)cc1	-16.2%	10.1%	?	i	-1.9%	-2.2%

Screening results (PubChem BioAssay)
